{
  "source": "PubChem BioAssay (EPA / NIEHS)",
  "key": {"[1]": {"assay": "TAMU_HCS_1.5hr_SingleDonor1434_Cytotoxicity: Cytotoxicity Assessment using High-content Screening (HCS) Fluorescent Imaging for the Texas A&M University (TAMU) 1.5-hr Human Induced Pluripotent Stem Cell (iPSC)-derived Cardiotoxicity Assay (AID 2284234)", "procedure,_shortened": "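Nuclear counts from Hoechst 33342 imaging define cytotoxicity here, with EC10 (10% cell-count loss relative to DMSO) as point of departure. iPSC cardiomyocytes received 0.2-100 uM test chemical in 0.5% DMSO for 1.5 h at 37 C.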"}, "[2]": {"assay": "TAMU_PeakParms_SingleDonor1434_QT: Texas A&M University (TAMU) 1.5-hr Human Induced Pluripotent Stem Cell (iPSC)-derived Cardiomyocytes Calcium (Ca+2) Flux Assay for Cardiotoxicity: QT (decay-rise ratio) (AID 2284235)", "procedure,_shortened": "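Decay/rise ratio of calcium-flux fluorescence scored after 90 min exposure (37C) of donor 1434 iPSC cardiomyocytes to 0.2–100 uM (0.5% DMSO). Beat-cessation and severe-notch points removed; POD is EC05, a 5% rise over DMSO.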"}, "[3]": {"assay": "CCTE_Mundy_HCI_Cortical_NOG_BPCount: CCTE's Neurite Outgrowth Assay in rat cortical cells for Branch Point Count, Mundy Lab (AID 2284237; active = hit-call score of the fitted dose curve at least 0.9, where 1 is the maximum; inactive = score below 0.9;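 as to AC50: branch points counted about two days after chemical exposure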)", "procedure,_shortened": "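Measured 50.33 h after dosing, this morphology endpoint uses rat primary cortical cultures labelled for betaIII-tubulin. Branch points are quantified by high-content imaging, with DMSO as negative control and baseline.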"}, "[4]": {"assay": "CCTE_Mundy_HCI_hNP1_Casp3_7: CCTE's Caspase-Glo 3/7 Assay in human neuroprogenitor cells for Apoptosis, Mundy Lab (AID 2284240; active = hit-call score of the fitted dose curve at least 0.9, where 1 is the maximum; inactive = score below 0.9)", "procedure,_shortened": "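Luminescent caspase-3/7 readout, 26.5 h post-dose, in human neural progenitor cells from WA09 embryonic stem cells. Cells grew 40–44 h at 37 °C, 5% CO2 before chemical addition. Activity analysed as signal increase over DMSO baseline.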"}, "[5]": {"assay": "CCTE_Mundy_HCI_hNP1_CellTiter: CCTE's Cell Titer-Glo 2 Assay in human neuroprogenitor cells for Viability, Mundy Lab (AID 2284241);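 as to AC50: a hit is a drop in ATP luminescence versus DMSO meaning reduced viability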", "procedure,_shortened": "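Viability read as luminescent ATP content (CellTiter-Glo, 30 min room temperature) twenty-four hours after dosing, relative to DMSO. Cells: WA09-derived hNP1 neuroprogenitors on poly-L-ornithine/laminin, plated 40 to 44 hours before chemical.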"}, "[6]": {"assay": "CCTE_Mundy_HCI_Cortical_Synap_Neur_Matur_NeuronCount: CCTE's Synaptogenesis and Neurite Maturation Assay in rat cortical cells for Neuron Count, Mundy Lab (AID 2284242);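 as to AC50: hits reduce neuron count versus DMSO baseline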", "procedure,_shortened": "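Rat cortical cultures; AraC DIV 5; chemical dosing + media change DIV 7 to DIV 12 (288.33 h readout). Fix, Hoechst, anti-MAP2/anti-synaptophysin immunostain; HCI neuron count vs DMSO baseline.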"}, "[7]": {"assay": "CCTE_Mundy_HCI_Cortical_NOG_NeuronCount: CCTE's Neurite Outgrowth Assay in rat cortical cells for Neuron Count, Mundy Lab (AID 2284236);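 also: neurons counted by imaging betaIII-tubulin and Hoechst stained cortical cells; cells exposed to compound for about 48 hours before fixation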", "procedure,_shortened": "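Read-out: neuron number by high-content imaging of betaIII-tubulin (Alexa Fluor-488) and Hoechst-labelled rat primary cortical cells.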"}},
  "note": "Inconclusive results are not listed. Activity calls are given as the source filed them. The calls were made as follows, unless noted: active = hit-call score of the fitted dose curve at least 0.9, where 1 is the maximum; inconclusive = response in the unintended direction; inactive = score below 0.9.",
  "data": [
    {"smiles": "CCCCCCCCn1sccc1=O", "values": [
      {"measurement": "AC50", "setting": "[1]", "value": "7.87 µM (active)"}
    ]},
    {"smiles": "CC(C)(C)C(O)(CCc1ccc(Cl)cc1)Cn1cncn1", "note": "(stereo unspecified)", "values": [
      {"measurement": "outcome", "setting": "[1]", "value": "inactive"},
      {"measurement": "AC50", "setting": "[2]", "value": "18.2 µM (active)"},
      {"measurement": "AC50", "setting": "[3]", "value": "162 nM (active)"},
      {"measurement": "AC50", "setting": "[4]", "value": "9.92 µM (active)"},
      {"measurement": "outcome", "setting": "[5]", "value": "inactive"},
      {"measurement": "outcome", "setting": "[6]", "value": "inactive"}
    ]},
    {"smiles": "Nc1cc(Cl)cc(C(=O)O)c1Cl", "values": [
      {"measurement": "outcome", "setting": "[3]", "value": "inactive"},
      {"measurement": "outcome", "setting": "[4]", "value": "inactive"},
      {"measurement": "outcome", "setting": "[5]", "value": "inactive"},
      {"measurement": "outcome", "setting": "[6]", "value": "inactive"}
    ]},
    {"smiles": "c1ccc(N=Nc2ccccc2)cc1", "values": [
      {"measurement": "outcome", "setting": "[1]", "value": "inactive"}
    ]},
    {"smiles": "CCC[CH2][Sn]([Cl])([CH2]CCC)[CH2]CCC", "values": [
      {"measurement": "AC50", "setting": "[7]", "value": "0.079 µM (active)"},
      {"measurement": "AC50", "setting": "[3]", "value": "88.6 nM (active)"},
      {"measurement": "AC50", "setting": "[4]", "value": "4.18 µM (active)"},
      {"measurement": "AC50", "setting": "[5]", "value": "0.335 µM (active)"},
      {"measurement": "AC50", "setting": "[6]", "value": "0.0308 µM (active)"}
    ]},
    {"smiles": "OCCOCCO", "values": [
      {"measurement": "outcome", "setting": "[3]", "value": "inactive"},
      {"measurement": "outcome", "setting": "[4]", "value": "inactive"},
      {"measurement": "outcome", "setting": "[5]", "value": "inactive"},
      {"measurement": "outcome", "setting": "[6]", "value": "inactive"}
    ]},
    {"smiles": "ClC1=C(Cl)C2(Cl)C3C(Cl)C=CC3C1(Cl)C2(Cl)Cl", "note": "(stereo unspecified)", "values": [
      {"measurement": "AC50", "setting": "[1]", "value": "50 µM (active)"},
      {"measurement": "outcome", "setting": "[2]", "value": "inactive"},
      {"measurement": "AC50", "setting": "[7]", "value": "26.5 µM (active)"},
      {"measurement": "AC50", "setting": "[3]", "value": "12200 nM (active)"},
      {"measurement": "AC50", "setting": "[4]", "value": "90.2 µM (active)"},
      {"measurement": "AC50", "setting": "[5]", "value": "13.4 µM (active)"},
      {"measurement": "AC50", "setting": "[6]", "value": "11.5 µM (active)"}
    ]},
    {"smiles": "CNC(=O)Oc1cccc2c1OC(C)(C)C2", "values": [
      {"measurement": "outcome", "setting": "[7]", "value": "inactive"},
      {"measurement": "outcome", "setting": "[3]", "value": "inactive"},
      {"measurement": "outcome", "setting": "[4]", "value": "inactive"},
      {"measurement": "outcome", "setting": "[5]", "value": "inactive"},
      {"measurement": "outcome", "setting": "[6]", "value": "inactive"}
    ]},
    {"smiles": "C1=Cc2cccc3cccc1c23", "values": [
      {"measurement": "outcome", "setting": "[1]", "value": "inactive"},
      {"measurement": "outcome", "setting": "[2]", "value": "inactive"}
    ]},
    {"smiles": "O=P(OCCCl)(OCCCl)OCCCl", "values": [
      {"measurement": "outcome", "setting": "[1]", "value": "inactive"}
    ]},
    {"smiles": "COC(=O)Nc1nc2ccccc2[nH]1", "values": [
      {"measurement": "outcome", "setting": "[7]", "value": "inactive"},
      {"measurement": "AC50", "setting": "[3]", "value": "3980 nM (active)"},
      {"measurement": "AC50", "setting": "[4]", "value": "6.5 µM (active)"},
      {"measurement": "AC50", "setting": "[5]", "value": "9.91 µM (active)"},
      {"measurement": "outcome", "setting": "[6]", "value": "inactive"}
    ]}
  ]
}
